High-throughput results as filed in PubChem BioAssay.
Beta apoptosis: blocks beta cell apoptosis; INS-1E cytokine-induced death, ATP luminescence, 48 h; percent of positive-control rescue, neutral wells zero; protection from apoptosis, % (test concentration not listed); 300,000 compounds, 0.8% hits;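 active means Every replicate reaches about 75%, or at least half do and their mean reaches it too, limit read from the data; inconclusive means At least half of replicates reach the limit but their mean does not; inactive means Under half of replicates reach the limit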;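 further: 0% = cytokine-treated negative control wells and 100% = positive control rescue; higher means more ATP so stronger rescue from cytokine killing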
Bfl-1 A1 inh: inhibitors of the anti-apoptotic protein A1, read as caspase activation; MEF A1-2A-BIM cells, Caspase-Glo 3/7 luminescence, 3 h; percent of clofoctol response, vehicle zero; caspase activation, % (concentration not given with the values); 330,000 compounds, 0.066% hits; AID 2462;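 active means over half of replicate activation scores above 10%, or exactly half above 10 with the replicate mean above 10; inconclusive means replicate mean below 10 yet half the replicates above 10; inactive means over half of replicates below 10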
aSyn 5UTR inh: 5' untranslated region of α-synuclein, MLPCN primary screen. 300,000 compounds, 0.82% hits. inhibition, % (tested at 7.5 µM). alpha-synuclein 5'UTR reporter, inhibitor activity; in the data active means inhibition above about 60%; inconclusive means no clear call, values can overlap the other calls;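 further: H4 neuroglioblastoma cells stably carrying SNCA 5'UTR luciferase fusion; 0% = DMSO wells and 100% = positive control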
CSC inhib: blocks cancer stem cells; 300,000 compounds, 1.1% hits; inhibition, % at 7.5 µM; cancer stem cell-like cells viability, luminescence; in the data active means inhibition above about 75%; inconclusive means no clear call, values can overlap the other calls; tested in HMLE shEcad cells
Mdm2 MdmX PPI: disrupts the human Mdm2-MdmX interaction; inhibition, % at 8 µM; SaOS-2 split-luciferase Mdm2/MdmX complementation, luminescence; O15151+Q00987; AID 485346; 330,000 compounds, 3% hits;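 active means inhibition of at least 50% at 8 µM in the primary screen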
Mdm2-MdmX conf: human Mdm2/MdmX binding inhibition, confirmed; luminescent assay; inhibition, % at 8 µM; shares compounds with Mdm2 MdmX PPI; 10,000 compounds, 55% hits; in the data active means inhibition above about 40%
Full FLuc ctr: inhibits full-length luciferase, flagging false Mdm2/MdmX hits; shares compounds with Mdm2 MdmX PPI; SaOS-2 full-length luciferase counterscreen, luminescence; inhibition, % at 8 µM; 6,200 compounds, 77% hits; AID 504607;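 active means mean inhibition at 8 µM reaching about 37%, which flags the compound as non-specific, limit read from the data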;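 further: p53-null SaOS-2 cells with luciferase driven by a doxycycline-inducible promoter; compound on cells about two nights before reading with doxycycline added after day one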
The depositor's hits bear a star; u = inconclusive; x = no result given. A selection: hits, their analogues and other compounds. The true share with any hit is near 4.1%.

SMILES	Beta apoptosis	Bfl-1 A1 inh	aSyn 5UTR inh	CSC inhib	Mdm2 MdmX PPI	Mdm2-MdmX conf	Full FLuc ctr
O=C(CCc1ccccc1)N/N=C\c1cc2c(cc1Br)OCO2	5	0	-3	14	27	x	x
CCN1CCN(c2ccc(S(=O)(=O)N3CCCCC3)cc2NC(=O)c2ccc(OC(F)F)cc2)CC1	11	2	-13	-4	19	x	x
Cc1ccc(C(=O)N(C)CCOc2ccccc2)cc1S(=O)(=O)N1CCCCC1	2	0	x	x	15	x	x
Cc1ccc(Nc2nc(-c3c(C)nc4ccccn34)cs2)cc1	x	x	44	x	89*	73*	81*
CCN(CC)Cc1cc2[nH]c3c4ccc(Cl)cc4ncc3c2cc1OC	x	x	11	x	54*	24	x
COc1ccccc1NC(=O)N[C@@H](Cc1c[nH]c2ccccc12)C(=O)NN	-3	0	-8	-10	4	x	x
O=C(NCC1COc2ccccc2O1)c1ccc(Cl)c(S(=O)(=O)N2CCCC2)c1 (stereo not given)	-2	1	x	1	-3	x	x
Cc1nc(C(=O)NCc2ccccc2)sc1C1(C)CC(c2cccc([N+](=O)[O-])c2)=NO1 (stereo not given)	0	1	25	-3	64*	12	x
CCN(C[C@H]1N[C@@](CC)(C(=O)OC)[C@H]2C(=O)N(C)C(=O)[C@@H]12)C(=O)c1ccccc1	x	x	x	x	-48	x	x
CC1CCCCC1NC(=O)CN1C(=O)NC(Cc2ccccc2)(Cc2ccccc2)C1=O (stereo not given)	-4	-1	1	-13	-1	x	x
CCOc1ccc(S(=O)(=O)NCc2ccccn2)cc1NC(=O)c1ccccc1F	7	0	76*	53	57*	53*	72*
COCCN(CCOC)c1nc(-c2ccc(C)cc2)nc2ccccc12	5	1	7	5	10	x	x
COc1ccc(CCCC(=O)NCc2ccccc2)cc1C	-3	1	17	48	53*	48*	71*
O=C(NNc1ccc(-c2csnn2)cc1)c1ccccc1C(F)(F)F	1	0	-30	13	9	x	x
COc1cc(OC)cc(C(=O)NNC(=O)c2ccc3c(c2)OCCO3)c1	4	-3	x	-2	-2	x	x
CCOc1cc(/C=N/NC(=O)Cn2nc([N+](=O)[O-])cc2C)cc(Br)c1OCc1ccccc1F	-4	x	39	x	51*	35	x
Cc1ccc(S(=O)(=O)CCC(=O)OC(C)C(=O)N2CCc3ccccc32)cc1 (stereo not given)	x	1	-11	-8	22	x	x
COc1cc(OC)cc(-c2nnc(NC(=O)c3ccc4c(c3)OCCO4)o2)c1	x	-1	-18	32	53*	25	x
Cc1ccsc1C(=O)N1CC(=O)Nc2ccccc21	1	0	-3	1	18	x	x
CC(=O)CSc1nnc(-c2ccc3c(c2)OCO3)o1	-2	-2	-15	13	-10	x	x
CCN1CCN(c2cc(C)c3cc(NC(=S)N4CCN(c5ccccc5F)CC4)ccc3n2)CC1	-1	-1	-21	57	80*	45*	60*
CCOc1ccc2c(c1)C(C)=CC(C)(C)N2S(=O)(=O)c1ccc(NC(C)=O)cc1	45	2	70*	53	62*	58*	113*
CN(CC(=O)Nc1ccccc1Cl)CC(=O)Nc1sc2c(c1C(N)=O)CCC2	4	1	-25	x	17	x	x
COCCn1nnnc1C(C(C)C)N(Cc1cccnc1)Cc1ccccc1Cl (stereo not given)	-3	1	-1	7	65*	4	x
CN1c2ccccc2C(C)(C)C12CC(c1ccc(S(=O)(=O)N3CCCCC3)cc1)=NO2 (stereo not given)	12	1	-16	x	65*	74*	74*
SMILES	Beta apoptosis	Bfl-1 A1 inh	aSyn 5UTR inh	CSC inhib	Mdm2 MdmX PPI	Mdm2-MdmX conf	Full FLuc ctr
CC(=O)c1ccc(NC(=O)C(C)OC(=O)/C=C/c2ccco2)cc1 (stereo not given)	-1	-1	x	x	28	x	x
O=C(Nc1ccc(SC(F)F)cc1)c1cccc2nc3ccccc3nc12	40	-1	1	17	78*	17	x
COc1ccc(N/C=C/C(=O)c2ccc(OC)c(OC)c2)cc1	x	-5	-27	11	29	x	x
Cc1cccc(/C(N)=N/OC(=O)N2c3ccccc3Sc3ccccc32)c1	17	2	-70	7	64*	1	x
COc1ccc(OC)c(-c2csc(NC(=O)CSc3nnnn3C)n2)c1	-9	0	-16	-2	8	x	x
Cc1ccc(C(C)C)c(OCCCNCc2cccnc2)c1	4	0	8	-4	5	x	x
CC[C@]1(c2ccccc2OC)ON(c2ccccc2C(F)(F)F)C1=O	87*	2	x	59	90*	84*	35
COc1ccc(C(=O)Nn2c(SCC(=O)c3ccccc3)nc3ccccc3c2=O)cc1	10	0	30	5	54*	52*	127*
COc1ccc(-n2nc3c(N4CCC(C(=O)NCc5ccccc5C)CC4)nnc(C)c3c2C)cc1	12	0	22	-17	100*	98*	51*
CC(C)N1C(=O)/C(=C/c2nc3ccccc3c(=O)n2-c2ccccc2)c2ccccc21	24	0	-66	66	78*	54*	37*
Cc1[nH]n(-c2ccccc2)c(=O)c1/C=N/NC(=O)c1ccc(O)cc1O	x	-6	-12	x	-18	x	x
C/C(=N/Nc1ccccc1[N+](=O)[O-])c1ccc(C)c([N+](=O)[O-])c1	x	x	-166	x	70*	16	x
COc1ccc(S(=O)(=O)/N=C2\C=C(Nc3ccc(O)cc3)C(=O)c3ccccc32)cc1	111*	-1	100*	x	100*	94*	7
O=C(Nc1nncs1)C1COc2ccccc2O1 (stereo not given)	-3	0	-39	x	-23	x	x
O=C(CN1CCN(S(=O)(=O)c2ccccc2)CC1)Nc1ccc(Cl)c([N+](=O)[O-])c1	-3	1	-2	7	14	x	x
O=C(CCn1cnc(-c2ccccc2)c1-c1ccccc1)N/N=C/c1ccc(O)cc1	-4	-2	-14	-8	19	x	x
O=S(=O)(Nc1cccc2cccnc12)c1ccc(S(=O)(=O)N2CCCC2)cc1	53	0	45	45	83*	53*	37*
